# An excerpt weighted towards active compounds, which were near 12% of everything screened.
# G9a block = inhibitors of human histone lysine methyltransferase G9a; G9a H3K9 monomethylation, AlphaScreen, 2 h; Potency, µM (series often up to 102 µM), for inactives: top-dose activity, negative = inhibition, most hits filed as inhibitors; 350,000 compounds, 8.8% hits; further: on the % scale 0 is the no-effect control and ±100 the full control effect; nearly all actives have a fitted effect of over 75% in size
#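 Readings reflect AlphaScreen signal from monomethyl-H3K9 antibody detection. HMT at 20 nM; substrate b-H3K9 500 nM; cofactor SAM 20 uM; 2 h RT reaction; compounds tested as titrations in qHTS with 15 min preincubation.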
# HP1b binding inh = inhibitors of HP1-beta chromodomain binding to methylated histone tails | P83916 | AlphaScreen HP1-beta / biotin-H3K9me3 peptide binding | Potency, µM (top dose mostly 114 µM), inactives show at the highest dose activity change, negative = inhibition, actives largely listed as inhibitors | 390,000 compounds, 0.56% hits; further: nearly all actives have a fitted effect of over 70% in size
#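 Compound inhibition of the preformed complex between 50 nM HP1-beta and 50 nM biotinylated H3K9me3 peptide was read by AlphaScreen. Buffer was PBS pH 7.4 with 0.01% Tween-20. Incubations ran 30 min at room temperature, with 10 ug/mL donor/acceptor beads.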
# JMJD2A Tudor = inhibitors of human JMJD2A Tudor domain; O75164; AID 504339; 390,000 compounds, 4.4% hits; Potency, µM (top dose mostly 114 µM), for inactives: at the highest dose activity change, negative = inhibition, hits mostly inhibitors; AlphaScreen JMJD2A-Tudor / H3K4me3 peptide binding; further: on the % scale 0 is the no-effect control and ±100 the full control effect; nearly all actives have a fitted effect of over 50% in size
# Sfp inh = inhibitors of Bacillus subtilis Sfp phosphopantetheinyl transferase; Q9F4F7; Biochemical Sfp PPTase activity, qHTS; Potency, µM, for the others: largest response in the series, negative = inhibition, actives largely listed as inhibitors; 310,000 compounds, 3.5% hits; AID 1490;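 further: the enzyme is Sfp with the accession as filed and its product quenches rhodamine fluorescence; 0% = enzyme reaction without inhibitor and -100% = no enzyme wells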
#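 With Hepes-Na pH 7.6 buffer containing 10 mM MgCl2, Sfp (15 nM) modified BHQ-2-YbbR (12.5 uM) using rhodamine-CoA (5 uM). Two reads 30 minutes apart at 525/598 nm yielded each well's rate.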
# TDP1 block = inhibitors of human tyrosyl-DNA phosphodiesterase TDP1; Q9NUW8; recombinant TDP1, AlphaScreen DNA substrate cleavage; Potency, µM (top dose mostly 130 µM), for inactives: top-dose activity change, negative = inhibition, hits mostly inhibitors; 350,000 compounds, 0.28% hits; further: on the % scale 0 is the no-effect control and ±100 the full control effect; nearly all actives have a fitted effect of over 40% in size
#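 Steps: enzyme plus compound, 15 min RT; add biotin/phosphotyrosine-FITC oligonucleotide (15 nM final), react 5 min; add donor/acceptor beads (10 ug/ml final), 10 min; read AlphaScreen. Tdp1 at 1 nM final.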
# BAZ2B inh = inhibitors of human BAZ2B bromodomain. Potency, µM (series often up to 114 µM), inactives show at the highest dose activity change, negative = inhibition, hits mostly inhibitors. AlphaScreen BAZ2B-H3K14Ac peptide displacement. 360,000 compounds, 4.4% hits. Q9UIF8. AID 504333; further: on the % scale 0 is the no-effect control and ±100 the full control effect; nearly all actives have a fitted effect of over 60% in size
#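 AlphaScreen displacement of biotin-H3(5-23)K14Ac peptide (50 nM final) from BAZ2B (50 nM final) in PBS pH 7.4, 0.01% Tween-20; complex preformed 30 min RT, then compounds (top 110 uM) 30 min RT, beads 20 min dark.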
# The depositor's hits bear a star; ? = inconclusive; / = no result shown; [ ] = remark or other dose. The call rests on the fitted dose curve; in most records, active means well fitted curve in the direction sought with a large enough effect; inconclusive means small, poorly fitted or top-dose-only effect, or another doubt; inactive means no such curve, though single readings can be large; an effect the other way counts as inactive or inconclusive. Potency means the concentration at half of the fitted maximal effect.
SMILES,G9a block,HP1b binding inh,JMJD2A Tudor,Sfp inh,TDP1 block,BAZ2B inh
COc1ccc(CCN(C(=O)/C=C/C(=O)O)C2CC(=O)N(c3ccccc3)C2=O)cc1 (configuration not stated),-29%,47%,-15%,8%,3%,-18%
Oc1ccc(N=Nc2ccccc2)o1,40µM*,26%,-17%,?,/,-16%
COc1cc(CNc2ccc(N3CCN(C(C)=O)CC3)cc2)ccc1OCc1ccccc1,28µM*,45µM*,45µM*,-27%,10%,40µM*
CN(C(=O)CC1C(=O)NCCN1Cc1ccc(F)c(F)c1)C1CCCCC1 (configuration not stated),45µM*,18%,-8%,3%,7%,-15%
Cc1ccc(Cl)cc1N1CCN(C(=O)c2cnn(C)c2C2CCN(C(=O)OC(C)(C)C)CC2)CC1,-33%[59 µM],22%,-14%,/,-3%,2%[57.1 µM]
COC(=O)Cn1cc(/C=C/c2cc[n+](C)cc2)c2ccccc21,45µM*,11%,?,7%,/,45µM*
CCOc1cccc2sc(N(CCN(C)C)C(=O)CCS(=O)(=O)c3ccccc3)nc12,/,31%,-28%,/,/,/
CC/C=C\C/C=C\C/C=C\C/C=C\C/C=C\C/C=C\CCC(=O)NCC(=O)O,/,/,/,-11%,4%,/
CC1CC(C)CN(C(=O)c2ccc3c(c2NCCO)C(=O)c2ccccc2C3=O)C1 (configuration not stated),28µM*,45µM*,14µM*,-20%,11%,?
CSc1ccc(CN2CCN(C(=O)c3ccc([N+](=O)[O-])cc3)CC2)cc1,/,?,22µM*,-19%,-5%,50µM*
CCN1CCN(C(=O)CCc2nnc3ccc(N4CCC5(CC4)OCCO5)nn23)CC1,?,33%,-3%,21%,10%,-11%[57.1 µM]
CC(C)(C)OC(=O)N1CCC(c2c(C(=O)NCc3ccccc3)cnn2-c2ccc(F)cc2)CC1,7%[59 µM],42%,-23%,/,3%,34%[57.1 µM]
O=C(O)C1CCCCN1C(=O)c1cc2c(s1)CCCCC2 (configuration not stated),13%[2.33 µM],45%,-8%,/,1%[56.1 µM],11%
O=C(COC(=O)/C=C/c1ccccc1Cl)NCc1ccco1,?,4%,-28%,14%,-4%,50µM*
Cc1cc(C)cc(NC(=S)Nc2cccc3cnccc23)c1,18µM*,?,-31%,25µM*,5%,?
CN(C)CCNC(=O)/C(=N\O)c1ccccn1,50µM*,20%,-9%,?,5%,?
CCOCCCn1c(=NC(=O)c2ccco2)c(C(=O)OCC)cc2c(=O)n3cccc(C)c3nc21,-26%,36%,-9%,13%,6%,-9%
Cc1ccc(NC(=O)C(c2ccccc2)N2CCN(CC(=O)N3CCOCC3)CC2)cc1Cl (configuration not stated),?,28%,-8%,/,28µM*,-10%
COc1cnc(-c2ccccc2)nc1Oc1ccc(C(C)(C)C)cc1,25%[59 µM],69%,60%,1%,5%,-3%
C#CCOCCOCCOCCNc1nc(N2CCN(C(=O)CCCCCCCCCCNC(=O)[C@H]([C@@H](C)CC)n3cc(CCCCN=C(N)N)nn3)CC2)nc(N2CCN(C(=O)CCCCCCCCCCNC(=O)[C@H](CCCCN)n3cc(C)nn3)CC2)n1,0%[2.33 µM],35µM*,22µM*,/,15%,50µM*
O=C(CCCN1C(=O)/C(=C/c2cccc(Br)c2)SC1=S)NCCCN1CCOCC1,45µM*,-19%,45µM*,?,14%,10µM*
O=C(Nc1ccc(N2CCOCC2)c(Cl)c1)c1ccccc1F,7%[59 µM],13%,2%,17%,-7%,-29%
CCOC(=O)c1c(-c2ccccc2)csc1NC(=O)C1CCCO1 (configuration not stated),?,-26%,-14%,32µM*,-11%,1%
CCC1(C)NC(C(=O)O)Cc2c1[nH]c1ccccc21 (configuration not stated),?,3%,-18%,-13%,/,2%
CC(NC(=O)COC(=O)c1ccc(OCC2CCCO2)cc1)c1ccccc1Cl (configuration not stated),-10%[12.7 µM],29%,-18%,/,0%,5%
SMILES,G9a block,HP1b binding inh,JMJD2A Tudor,Sfp inh,TDP1 block,BAZ2B inh
COc1ccccc1Nc1nc(-c2cccc([N+](=O)[O-])c2)cs1,?,-14%,?,11µM*,11%,?
Nc1nc(=S)c2ncn([C@H]3O[C@@H](CO)[C@@H](O)[C@@H]3O)c2[nH]1,?,/,/,11µM*,11%[21 µM],/
NS(=O)(=O)c1ccc(CCNC(=O)c2ccc3nc(Cc4ccccc4)oc3c2)cc1,-3%[59 µM],21%[57 µM],-6%,/,-5%,1%
O=C(c1ccccc1F)N1CCN(c2cnn(-c3cccc(Cl)c3)c(=O)c2Cl)CC1,0%,-9%,-10%[11.4 µM],11%,-3%,7%
CC(=O)c1ccccc1NS(=O)(=O)c1cccc2nsnc12,50µM*,?,?,2%,/,50µM*
CCOC(=O)C1CCCN(C2=NC(=O)/C(=C/c3ccc(OC)cc3)S2)C1 (configuration not stated),-5%,17%,-15%,7%,/,2%
COc1ccc(N(CC(=O)NC2CCCC2)C(=O)Cn2nnc(-c3ccc(OC)c(OC)c3)n2)cc1,-3%,21%,-10%,16%,6%,-20%
Cn1c(=O)[nH]c(NC2CCCCC2)c(N=O)c1=O,?,45%,89µM*,-3%,0%,?
OC[C@@H](O)C(O)[C@H](O)[C@H](O)CO (some centres not stated),/,/,/,12%,6%,/
CC(C)(C)n1cnc2cc(NCc3cccs3)ccc21,-2%[59 µM],-5%,-30%,12%,8%,-36%
COc1cccc(NC(=O)c2c(C)cc(C)cc2CC(C)(C)C(=O)O)c1,-28%,1%,-13%,22%,6%,-2%
CC(=O)N1CCOc2ccc(S(=O)(=O)N3CCCC(C)C3)cc21 (configuration not stated),27%,31%,-13%,2%,5%,-31%
O=C(Nc1nc(-c2ccccc2)cs1)c1ccc(Br)o1,?,?,-31%,25µM*,3%,-30%
Cn1cccc1Cc1nnc(SCC(=O)NCc2ccco2)n1CCc1ccccc1,?,-11%,?,-9%,3%,?
CC(=O)Nc1cccc(NC(=S)Nc2ccc(F)c(Cl)c2)c1,?,12%,-34%,35µM*,/,-20%
CSc1ccc(Cl)c(C(=O)Nc2ccc(N3CCOCC3)cc2)c1,50µM*,2%,-34%,-6%,3%,?

# Screening data from PubChem BioAssay.
